Reference: PubChem BioAssay (EPA / NIEHS)
Results filed as inconclusive are left out. Calls of active or inactive are those of the source. How the source made its calls, unless noted: active means hit-call score of the fitted dose curve at least 0.9, where 1 is the maximum; inconclusive means response in the unintended direction; inactive means score below 0.9.

Columns and labels:
[1] = ATG_TAL_CIS: Attagene CIS-FACTORIAL HepG2 Assay for human TAL Basal Promoter (AID 2282966; active means hit-call score of the fitted dose curve at least 0.9, where 1 is the maximum; inactive means score below 0.9;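 further: background control endpoint measuring basal TAL promoter reporter mRNA not a specific factor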); conditions: HepG2 Attagene cis-factorial TAL promoter reporter; actives raise or lower the signal
Outline: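 RT-PCR plus capillary electrophoresis quantifies reporter mRNA induction in transiently transfected HepG2 cells after 24 h chemical treatment. DMSO serves as negative control and baseline for bidirectional fitting.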

[2] = ATG_TGFb_CIS: Attagene CIS-FACTORIAL HepG2 Assay for human Transforming Growth Factor (TGF) (AID 2282967; active means hit-call score of the fitted dose curve at least 0.9, where 1 is the maximum; inactive means score below 0.9); conditions: HepG2 Attagene CIS TGFb reporter, mRNA transcription; actives raise or lower the signal
Outline: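 HepG2 cells transiently transfected with cis-promoter-driven multiple reporter units measure endogenous TF activity; reporter mRNA quantified at 24 h by RT-PCR, FAM labeling, HpaI digestion and capillary electrophoresis. Bidirectional fit vs DMSO.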

[3] = ATG_VDRE_CIS: Attagene CIS-FACTORIAL HepG2 Assay for human Vitamin D Receptor Element (VDRE) (AID 2282968; active means hit-call score of the fitted dose curve at least 0.9, where 1 is the maximum; inactive means score below 0.9); conditions: HepG2 VDRE cis-reporter transcription, actives raise or lower the signal
Outline: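 Reporter mRNA induction, quantified by capillary electrophoresis of fluorescently labelled RT-PCR products, was read 24 h after dosing HepG2 cells carrying transiently transfected cis-regulated reporter units; gain or loss relative to DMSO.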

[4] = molecular target: Nuclear receptor subfamily 1 group I member 3 (Homo sapiens) (UniProt Q14994); experiment: ATG_CAR_TRANS: Attagene TRANS-FACTORIAL HepG2 Assay for human Constitutive Androstane Receptor (CAR) (AID 2282969); conditions: HepG2 Attagene TRANS-FACTORIAL CAR reporter;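 further: activators raise reporter mRNA above DMSO so AC50 marks induction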
Outline: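 Readout is reporter mRNA induction, quantified by fluorescent primer extension and capillary electrophoresis after RT-PCR. Cells were HepG2 transiently carrying chimeric NR-Gal4 constructs with GAL4-UAS reporters, treated for 24 h; activity scored upward from DMSO.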

[5] = molecular target: X-box-binding protein 1 (Homo sapiens) (UniProt P17861); experiment: ATG_Xbp1_CIS: Attagene CIS-FACTORIAL HepG2 Assay for human X-box Binding Protein 1 (XBP1) (AID 2282972; active means hit-call score of the fitted dose curve at least 0.9, where 1 is the maximum; inactive means score below 0.9); conditions: HepG2 XBP1 cis-element reporter, Attagene multiplex; actives raise or lower the signal
Outline: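 HepG2 cells transiently transfected with cis-regulated multiple reporter transcription units; endogenous transcription factor activity measured 24 hours after chemical dosing. Reporter mRNA quantified by RT-PCR, 6-FAM primer extension, HpaI digestion and capillary electrophoresis; bidirectional fitting versus DMSO.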

[6] = molecular target: Oxysterols receptor LXR-alpha (Homo sapiens) (UniProt Q13133); experiment: ATG_LXRa_TRANS: Attagene TRANS-FACTORIAL HepG2 Assay for human Liver X Receptor alpha (LXRa) (AID 2282980); conditions: HepG2 Attagene TRANS reporter, LXRa transactivation
Outline: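 Chemical-induced reporter mRNA measured by RT-PCR with fluorescent labelling and capillary electrophoresis after 24 h dosing of transiently transfected HepG2 cells expressing exogenous NR-Gal4 chimeras; increases scored against DMSO baseline.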

[7] = molecular target: Oxysterols receptor LXR-beta (Homo sapiens) (UniProt P55055); experiment: ATG_LXRb_TRANS: Attagene TRANS-FACTORIAL HepG2 Assay for human Liver X Receptor beta (LXRb) (AID 2282981); conditions: HepG2 Attagene TRANS GAL4-LXRb reporter, mRNA
Outline: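 Transient transfection HepG2 (multiplexed RTUs, GAL4-UAS); NR-Gal4 chimera; 24 h exposure; RNA → RT-PCR → 6-FAM primer extension → HpaI → CE; increase vs DMSO.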

[8] = ATG_M_06_TRANS: Attagene TRANS-FACTORIAL HepG2 Assay for M06 Transcription Factor (Internal Marker) (AID 2282983); conditions: HepG2 Attagene TRANS M06 internal marker reporter;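 further: reporter transcript level by RT-PCR then capillary electrophoresis fluorescence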
Outline: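 Cells: HepG2, transient multi-reporter transfection. Exposure: 24 h. Detection: RT-PCR, 6-FAM labelling, HpaI digestion (2 h, 37 °C), capillary electrophoresis. Baseline: DMSO.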

[9] = molecular target: Nuclear receptor subfamily 4 group A member 2 (Homo sapiens) (UniProt P43354); experiment: ATG_NURR1_TRANS: Attagene TRANS-FACTORIAL HepG2 Assay for human Nuclear Receptor Related Protein 1 (NURR1) (AID 2282985); conditions: HepG2 Attagene TRANS reporter, mRNA readout
Outline: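 Transient transfection of HepG2, human liver cells, with multiple GAL4-UAS reporter transcription units. Cells dosed 24 h, RNA isolated, reverse-transcribed, PCR-amplified, FAM-labelled, HpaI-digested, sized by capillary electrophoresis. DMSO served as negative control.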

[10] = molecular target: Transcriptional activator Myb (Homo sapiens) (UniProt P10242); experiment: ATG_Myb_CIS: Attagene CIS-FACTORIAL HepG2 Assay for human Myeloblastosis (Myb) Proto-Oncogene Transcription Factor (AID 2282986; active means hit-call score of the fitted dose curve at least 0.9, where 1 is the maximum; inactive means score below 0.9); conditions: HepG2 Attagene CIS-FACTORIAL Myb reporter transcription; actives raise or lower the signal
Outline: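 Transiently transfected HepG2 cells carrying a multiplexed cis-promoter reporter set report endogenous Myb activity after 24 h compound exposure. Reporter mRNA is read by RT-PCR with capillary electrophoresis of fluorescent products, fitted bidirectionally against DMSO.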

[11] = molecular target: Nuclear respiratory factor 1 (Homo sapiens) (UniProt Q16656); experiment: ATG_NRF1_CIS: Attagene CIS-FACTORIAL HepG2 Assay for human Nuclear Respiratory Factor 1 (NRF1) Orphan Gene (AID 2282987; active means hit-call score of the fitted dose curve at least 0.9, where 1 is the maximum; inactive means score below 0.9); conditions: HepG2 NRF1 cis-element reporter, Attagene multiplex; actives raise or lower the signal
Outline: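 HepG2 cells transiently transfected with multiple cis-regulated reporter units, exposed 24 h. Reporter mRNAs measured by RT-PCR, fluorescent labelling, HpaI digestion and capillary electrophoresis; bidirectional fitting against DMSO.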

[12] = molecular target: Estrogen receptor (Homo sapiens) (UniProt P03372); experiment: ATG_ERa_TRANS: Attagene TRANS-FACTORIAL HepG2 Assay for human Estrogen Receptor alpha (ERa) (AID 2282970); conditions: HepG2 Attagene TRANS ERa GAL4 reporter, mRNA
Outline: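 Cells: HepG2, transiently transfected. Construct: GAL4-UAS reporter units regulated by exogenous NR-Gal4 chimeras. Time: 24 h. Detection: reporter mRNA by RT-PCR, capillary electrophoresis, fluorescence. Baseline: DMSO, upward fitting.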

[13] = ATG_M_19_TRANS: Attagene TRANS-FACTORIAL HepG2 Assay for M19 Transcription Factor (Internal Marker) (AID 2282974); conditions: HepG2 Attagene TRANS-FACTORIAL M19 internal marker reporter
Outline: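 HepG2 transiently transfected with GAL4-UAS multiplex reporter constructs, exposed 24 h; reporter RNA quantified by RT-PCR, 6-FAM labeling, HpaI digestion and capillary electrophoresis; internal background marker fitted upward versus DMSO.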

[14] = ATG_GAL4_TRANS: Attagene TRANS-FACTORIAL HepG2 Assay for GAL4 (Internal Marker) (AID 2282976); conditions: HepG2 Attagene TRANS GAL4 internal marker reporter
Outline: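 In transfected human HepG2 liver cells dosed 24 h, GAL4 reporter mRNA serves as a baseline marker. Detection by RT-PCR with fluorescent capillary electrophoresis, activity fitted upward relative to DMSO.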

[15] = molecular target: Estrogen-related receptor gamma (Homo sapiens) (UniProt P62508); experiment: ATG_ERRg_TRANS: Attagene TRANS-FACTORIAL HepG2 Assay for human Estrogen-Related Receptor gamma (ERRg) (AID 2282977); conditions: HepG2 Attagene TRANS reporter, ERRg transactivation;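 further: hits increase reporter signal over DMSO so potencies reflect activators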
Outline: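 HepG2 cells transiently transfected with multiplexed GAL4-UAS reporter units driven by chimeric NR-Gal4 proteins; 24 h exposure. Reporter mRNA quantified by RT-PCR, fluorescent labelling, HpaI digestion and capillary electrophoresis; gain of signal vs DMSO.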

[16] = molecular target: Bile acid receptor (Homo sapiens) (UniProt Q96RI1); experiment: ATG_FXR_TRANS: Attagene TRANS-FACTORIAL HepG2 Assay for Farnesoid X Receptor (FXR) (AID 2282979); conditions: HepG2 Attagene TRANS FXR-GAL4 reporter transcription;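 further: hits raise reporter mRNA above DMSO so AC50 marks FXR activation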
Outline: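 Reporter transcripts from transfected HepG2 cells were measured 24 h after dosing, using RT-PCR with capillary electrophoresis of 6-FAM-labelled fragments. The read-out reflects activity of exogenous FXR-Gal4 chimera on GAL4-UAS units, with induction relative to DMSO.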

[17] = molecular target: Glucocorticoid receptor (Homo sapiens) (UniProt P04150); experiment: ATG_GR_TRANS: Attagene TRANS-FACTORIAL HepG2 Assay for human Glucocorticoid Receptor (GR) (AID 2282978); conditions: HepG2 Attagene TRANS GR reporter, mRNA transcription;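 further: activators score as hits since higher reporter transcript over DMSO is fitted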
Outline: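 HepG2 cells transiently transfected with GAL4-UAS reporter units and exogenous GR-Gal4 chimera, dosed 24 h. Reporter mRNA by RT-PCR, FAM labeling, HpaI digest and capillary electrophoresis; gain-of-signal fit versus DMSO.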

[18] = molecular target: Hepatocyte nuclear factor 4-alpha (Homo sapiens) (UniProt P41235); experiment: ATG_HNF4a_TRANS: Attagene TRANS-FACTORIAL HepG2 Assay for human Hepatocyte Nuclear Factor 4 alpha (HNF4a) (AID 2282982); conditions: HepG2 HNF4a transactivation reporter, mRNA readout
Outline: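 Readout is fluorescent reporter-transcript fragments resolved by capillary electrophoresis after RT-PCR from HepG2 cells dosed for 24 h. Cells carried transfected GAL4-UAS reporter constructs measuring exogenous NR-GAL4 chimera activity; DMSO served as baseline.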

[19] = ATG_M_32_TRANS: Attagene TRANS-FACTORIAL HepG2 Assay for M32 Transcription Factor (Internal Marker) (AID 2282984); conditions: HepG2 Attagene TRANS M32 internal marker reporter;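 further: transcript level of a background control reporter unit measured by RT-PCR and capillary electrophoresis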
Outline: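 Measures reporter mRNA induction in human HepG2 liver cells after 24 h chemical treatment. Transcripts from transiently transfected GAL4-UAS reporter units are amplified, fluorescently labelled and sized by capillary electrophoresis; gain of signal relative to DMSO.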

Measured: AC50

Sequence of Nuclear receptor subfamily 1 group I member 3 (Homo sapiens) (Q14994 whole entry, looked up, the tested form may be a part): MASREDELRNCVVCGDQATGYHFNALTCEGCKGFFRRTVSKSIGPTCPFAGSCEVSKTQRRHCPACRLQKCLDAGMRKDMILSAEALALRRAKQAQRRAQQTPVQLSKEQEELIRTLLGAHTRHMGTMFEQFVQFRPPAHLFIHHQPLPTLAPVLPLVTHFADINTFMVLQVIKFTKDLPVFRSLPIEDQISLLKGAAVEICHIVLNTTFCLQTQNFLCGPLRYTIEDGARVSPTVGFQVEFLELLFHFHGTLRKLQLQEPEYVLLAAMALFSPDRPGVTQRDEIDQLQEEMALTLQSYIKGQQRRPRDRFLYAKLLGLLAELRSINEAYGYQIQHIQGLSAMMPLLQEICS
Sequence of Nuclear respiratory factor 1 (Homo sapiens) (Q16656 whole entry, looked up): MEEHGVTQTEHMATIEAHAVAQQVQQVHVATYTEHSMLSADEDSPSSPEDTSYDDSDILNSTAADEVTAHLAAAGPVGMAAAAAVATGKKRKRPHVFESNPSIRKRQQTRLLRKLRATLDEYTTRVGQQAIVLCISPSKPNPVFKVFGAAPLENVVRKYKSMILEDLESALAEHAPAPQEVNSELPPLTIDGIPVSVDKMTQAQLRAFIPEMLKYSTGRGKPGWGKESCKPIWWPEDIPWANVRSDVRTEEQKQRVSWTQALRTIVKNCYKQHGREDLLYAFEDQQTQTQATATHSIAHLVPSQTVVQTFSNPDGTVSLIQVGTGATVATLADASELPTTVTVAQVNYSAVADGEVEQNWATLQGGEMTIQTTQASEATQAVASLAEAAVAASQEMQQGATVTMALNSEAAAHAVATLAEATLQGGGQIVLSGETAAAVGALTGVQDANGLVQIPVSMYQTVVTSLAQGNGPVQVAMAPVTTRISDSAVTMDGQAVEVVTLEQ
Sequence of Oxysterols receptor LXR-alpha (Homo sapiens) (Q13133 whole entry, looked up, the tested form may be a part): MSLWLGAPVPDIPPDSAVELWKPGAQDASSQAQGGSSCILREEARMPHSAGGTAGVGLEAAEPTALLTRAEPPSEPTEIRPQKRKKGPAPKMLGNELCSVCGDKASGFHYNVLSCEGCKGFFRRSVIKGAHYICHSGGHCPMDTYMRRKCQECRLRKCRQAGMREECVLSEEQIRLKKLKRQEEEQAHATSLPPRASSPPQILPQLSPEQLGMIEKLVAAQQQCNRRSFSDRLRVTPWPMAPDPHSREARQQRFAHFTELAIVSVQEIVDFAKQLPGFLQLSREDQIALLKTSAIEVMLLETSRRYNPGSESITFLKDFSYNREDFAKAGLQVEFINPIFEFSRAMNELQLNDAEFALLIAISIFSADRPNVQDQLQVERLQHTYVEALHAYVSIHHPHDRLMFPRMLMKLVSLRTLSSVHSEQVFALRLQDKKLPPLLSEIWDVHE
Sequence of Transcriptional activator Myb (Homo sapiens) (P10242 whole entry, looked up): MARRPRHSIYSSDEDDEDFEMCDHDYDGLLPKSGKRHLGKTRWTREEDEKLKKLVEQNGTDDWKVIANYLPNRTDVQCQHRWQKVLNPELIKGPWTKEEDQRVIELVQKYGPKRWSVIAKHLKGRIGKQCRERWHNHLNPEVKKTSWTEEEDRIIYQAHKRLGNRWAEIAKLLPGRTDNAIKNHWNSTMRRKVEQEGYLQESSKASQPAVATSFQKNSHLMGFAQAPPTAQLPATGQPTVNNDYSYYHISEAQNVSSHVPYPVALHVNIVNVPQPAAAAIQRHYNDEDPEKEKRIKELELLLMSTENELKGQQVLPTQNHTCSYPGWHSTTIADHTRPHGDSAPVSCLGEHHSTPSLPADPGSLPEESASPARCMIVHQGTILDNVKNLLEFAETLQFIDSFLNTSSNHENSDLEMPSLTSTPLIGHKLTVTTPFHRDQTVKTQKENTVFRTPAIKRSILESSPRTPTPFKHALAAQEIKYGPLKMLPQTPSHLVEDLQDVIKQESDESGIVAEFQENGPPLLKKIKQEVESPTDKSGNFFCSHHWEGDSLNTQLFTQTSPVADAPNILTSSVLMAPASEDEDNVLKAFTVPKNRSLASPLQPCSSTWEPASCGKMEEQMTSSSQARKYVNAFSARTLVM
Sequence of X-box-binding protein 1 (Homo sapiens) (P17861 whole entry, looked up): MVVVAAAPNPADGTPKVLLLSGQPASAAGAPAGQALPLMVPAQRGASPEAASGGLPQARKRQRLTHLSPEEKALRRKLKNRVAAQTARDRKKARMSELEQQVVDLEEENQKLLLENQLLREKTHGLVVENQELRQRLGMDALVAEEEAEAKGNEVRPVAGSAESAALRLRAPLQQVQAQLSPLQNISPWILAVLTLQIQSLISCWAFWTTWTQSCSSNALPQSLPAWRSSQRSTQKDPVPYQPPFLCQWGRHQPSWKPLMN
Sequence of Oxysterols receptor LXR-beta (Homo sapiens) (P55055 whole entry, looked up, the tested form may be a part): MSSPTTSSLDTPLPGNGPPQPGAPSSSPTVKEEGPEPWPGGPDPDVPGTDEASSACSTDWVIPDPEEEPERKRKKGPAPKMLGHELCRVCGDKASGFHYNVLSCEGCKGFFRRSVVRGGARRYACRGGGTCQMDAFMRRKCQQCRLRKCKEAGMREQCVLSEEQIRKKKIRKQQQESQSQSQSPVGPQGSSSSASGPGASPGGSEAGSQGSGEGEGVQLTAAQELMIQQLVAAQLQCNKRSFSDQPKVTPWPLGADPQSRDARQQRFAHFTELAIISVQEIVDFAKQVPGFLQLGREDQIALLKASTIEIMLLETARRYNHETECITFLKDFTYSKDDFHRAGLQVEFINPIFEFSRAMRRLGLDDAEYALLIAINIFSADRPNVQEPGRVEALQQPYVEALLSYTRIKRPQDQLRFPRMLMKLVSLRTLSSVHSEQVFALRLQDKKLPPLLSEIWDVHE
Sequence of Hepatocyte nuclear factor 4-alpha (Homo sapiens) (P41235 whole entry, looked up, the tested form may be a part): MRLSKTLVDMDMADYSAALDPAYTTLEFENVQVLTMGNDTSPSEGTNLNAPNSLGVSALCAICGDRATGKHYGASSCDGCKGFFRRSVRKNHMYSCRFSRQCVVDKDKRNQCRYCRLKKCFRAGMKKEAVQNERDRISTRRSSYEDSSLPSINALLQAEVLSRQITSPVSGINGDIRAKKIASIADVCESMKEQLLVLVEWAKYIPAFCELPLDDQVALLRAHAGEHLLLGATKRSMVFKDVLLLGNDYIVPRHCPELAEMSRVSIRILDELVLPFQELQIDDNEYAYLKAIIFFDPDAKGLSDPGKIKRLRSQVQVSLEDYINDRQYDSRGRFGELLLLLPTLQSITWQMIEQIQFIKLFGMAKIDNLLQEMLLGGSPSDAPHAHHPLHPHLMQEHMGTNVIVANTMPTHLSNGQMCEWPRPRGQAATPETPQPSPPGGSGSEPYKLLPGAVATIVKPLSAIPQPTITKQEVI
Sequence of Nuclear receptor subfamily 4 group A member 2 (Homo sapiens) (P43354 whole entry, looked up, the tested form may be a part): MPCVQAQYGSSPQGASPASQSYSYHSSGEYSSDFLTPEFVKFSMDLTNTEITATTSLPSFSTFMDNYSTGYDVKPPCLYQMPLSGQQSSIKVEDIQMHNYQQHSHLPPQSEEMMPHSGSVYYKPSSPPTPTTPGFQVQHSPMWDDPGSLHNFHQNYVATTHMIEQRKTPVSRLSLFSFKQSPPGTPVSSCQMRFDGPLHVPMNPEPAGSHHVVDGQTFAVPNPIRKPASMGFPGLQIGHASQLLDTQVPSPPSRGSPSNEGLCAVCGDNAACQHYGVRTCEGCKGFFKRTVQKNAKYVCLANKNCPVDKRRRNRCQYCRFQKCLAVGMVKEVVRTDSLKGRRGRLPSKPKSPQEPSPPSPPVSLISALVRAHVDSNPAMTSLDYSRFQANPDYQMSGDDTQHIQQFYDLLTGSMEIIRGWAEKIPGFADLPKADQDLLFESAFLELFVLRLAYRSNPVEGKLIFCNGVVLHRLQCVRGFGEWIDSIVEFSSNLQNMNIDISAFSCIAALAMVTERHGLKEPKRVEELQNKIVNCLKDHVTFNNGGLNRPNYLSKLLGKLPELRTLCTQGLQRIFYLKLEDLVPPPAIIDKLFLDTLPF
Sequence of Bile acid receptor (Homo sapiens) (Q96RI1 whole entry, looked up, the tested form may be a part): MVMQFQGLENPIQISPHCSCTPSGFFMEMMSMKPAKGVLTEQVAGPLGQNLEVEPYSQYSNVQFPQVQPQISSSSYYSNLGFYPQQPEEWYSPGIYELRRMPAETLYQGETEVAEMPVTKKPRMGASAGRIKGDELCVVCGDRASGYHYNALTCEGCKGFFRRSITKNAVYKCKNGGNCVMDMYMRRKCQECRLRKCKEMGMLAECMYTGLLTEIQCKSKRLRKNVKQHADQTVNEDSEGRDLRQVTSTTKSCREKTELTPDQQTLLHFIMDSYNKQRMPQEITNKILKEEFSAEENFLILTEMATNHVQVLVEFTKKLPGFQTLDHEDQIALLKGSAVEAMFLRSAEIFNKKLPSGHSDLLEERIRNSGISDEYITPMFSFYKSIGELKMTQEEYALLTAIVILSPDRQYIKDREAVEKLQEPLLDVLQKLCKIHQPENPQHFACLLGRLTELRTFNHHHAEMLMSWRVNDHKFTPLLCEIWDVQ
Sequence of Estrogen receptor (Homo sapiens) (P03372 whole entry, looked up, the tested form may be a part): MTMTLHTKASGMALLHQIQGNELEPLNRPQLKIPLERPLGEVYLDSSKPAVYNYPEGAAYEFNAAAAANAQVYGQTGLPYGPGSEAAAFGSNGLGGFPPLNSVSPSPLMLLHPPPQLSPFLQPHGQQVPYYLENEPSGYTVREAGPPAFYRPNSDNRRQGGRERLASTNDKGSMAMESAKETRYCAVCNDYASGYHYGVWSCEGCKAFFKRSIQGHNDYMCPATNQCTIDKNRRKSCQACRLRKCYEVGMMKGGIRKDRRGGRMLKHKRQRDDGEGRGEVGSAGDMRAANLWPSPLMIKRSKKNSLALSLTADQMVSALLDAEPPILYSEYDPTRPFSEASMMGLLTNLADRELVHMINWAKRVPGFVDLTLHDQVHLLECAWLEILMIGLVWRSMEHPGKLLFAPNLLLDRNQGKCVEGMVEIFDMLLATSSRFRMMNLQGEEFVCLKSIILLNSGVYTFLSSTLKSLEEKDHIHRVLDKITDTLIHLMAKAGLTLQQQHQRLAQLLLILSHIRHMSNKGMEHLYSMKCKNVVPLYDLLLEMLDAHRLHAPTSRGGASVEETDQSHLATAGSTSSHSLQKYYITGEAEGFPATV

COC(C)CCO (stereo unspecified)
inactive: [1] | [2] | [4] | [5] | [7] | [8] | [9] | [10] | [11]
active: [3] 65.3 µM | [6] 27.7 µM

CCCC(=O)c1cc(O)c(O)cc1O
inactive: [1] | [2] | [3] | [12] | [5] | [13] | [14] | [15] | [16] | [6] | [7] | [8] | [9] | [10] | [11]

CC(c1cc2ccccc2s1)N(O)C(N)=O (stereo unspecified)
active: [17] 100 µM
inactive: [1] | [2] | [3] | [12] | [5] | [13] | [7] | [10] | [11]

CC(=O)OCCOC(C)=O
inactive: [1] | [2] | [3] | [4] | [13] | [14] | [6] | [18] | [8] | [19] | [10]

O=C(O)CCCCCCCC(=O)O
inactive: [1] | [2] | [3] | [4] | [5] | [7] | [18] | [8] | [19] | [10]

CC(CC(C)(C)C)CC(C)(C)CC(C)(C)C (stereo unspecified)
inactive: [1] | [2] | [3] | [4] | [5] | [17] | [16] | [7] | [18] | [8] | [19] | [9] | [10] | [11]
